Screening results as filed in PubChem.
TRHR agonist: TRH receptor (human) agonism; TRHR cells, calcium flux fluo-8, FDSS agonist mode; activation, % at 2 µM; hit rate 0.18% among 360,000; in the data active means activation above about 30%; further: 0% is about no effect
Target sequence (P34981 whole entry, looked up): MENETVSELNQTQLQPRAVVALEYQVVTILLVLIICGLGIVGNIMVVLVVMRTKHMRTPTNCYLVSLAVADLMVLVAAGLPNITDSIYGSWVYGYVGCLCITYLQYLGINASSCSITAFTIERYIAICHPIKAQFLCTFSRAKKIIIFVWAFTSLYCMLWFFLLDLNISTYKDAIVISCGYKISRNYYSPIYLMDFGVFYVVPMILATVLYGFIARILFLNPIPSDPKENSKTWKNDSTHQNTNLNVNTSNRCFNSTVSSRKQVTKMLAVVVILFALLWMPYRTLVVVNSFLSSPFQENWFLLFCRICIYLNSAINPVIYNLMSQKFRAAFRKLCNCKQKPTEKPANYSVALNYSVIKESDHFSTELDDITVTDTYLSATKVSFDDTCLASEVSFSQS
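Read-out: compound-evoked intracellular calcium rise in TRHR cells, fluo-8 dye, kinetic FDSS fluorescence at 1 s/cycle following a 10-cycle baseline. Cells cultured overnight before dye loading (30 min–1.5 h, RT).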
TRPML1 ag: agonists of human TRPML1 channel. Q9GZU1. TRPML1-expressing cells, Ca2+ dye fluorescence, FDSS. activation, % (test concentration not listed). hit rate 0.12% among 410,000; in the data active means activation above about 50%; inconclusive means mostly about 30% to 49%; further: 0% is about no effect
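Cells: TRPML1-DL, 1X Tet inducer, ~16 h at 37 degrees C/5% CO2. Dye: ABD Ca8 no-wash + quencher, 45-90 min RT. Read: 10 s baseline, compound add, 110 s agonist phase; 54-4 EC80 (4uM final), 110 s antagonist phase.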
TRPV1 agonist: agonists of human vanilloid receptor 1 (TRPV1) | Q8NER1 | TRPV1-expressing cells, Fluo-8 calcium influx, agonist mode | activation, % at 8.33 µM | hit rate 0.19% among 320,000; in the data active means activation above about 80%; inconclusive means between about 30% and that limit; further: 0% is about no effect
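Cells expressing TRPV1 were dye-loaded with Fluo-8 and read kinetically: 10 s baseline, 3 min after compound (agonist portion), then 2 min after EC20 capsaicin (allosteric enhancer portion). Calcium-bound dye fluorescence at 480/520 nm.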
TRPML1 inh: inhibitors of human TRPML1 channel. TRPML1-inducible cells, Ca2+ dye fluorescence, FDSS; hits give low values; inhibition of EC80 agonist-evoked calcium signal. activity change, negative = inhibition, % (no concentration beside the values). hit rate 0.02% among 390,000. AID 624415; in the data active means activity change below about -50%; inconclusive means between about -30% and that limit;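 further: stimulus is agonist 54-4 at its EC80 concentration; on the % scale 0 is the no-effect control and ±100 the full control effect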
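Tet-induced TRPML1-DL cells loaded with Ca8 no-wash calcium dye were read kinetically on FDSS. Compound addition was followed by EC80 agonist 54-4 (4 uM final); inhibition was read over 110 s.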
TRPV1 PAM: human TRPV1 potentiation. TRPV1-expressing cells, Fluo-8 calcium influx, capsaicin EC20 potentiation. potentiation, % at 8.33 µM. hit rate 0.02% among 320,000; in the data active means potentiation above about 80%; inconclusive means between about 30% and that limit; further: 0% is about no effect
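Fluo-8 calcium influx in TRPV1-expressing cells, kinetic read (ex 480/em 520 nm). Compound added and read 3 min for agonist activity, followed by capsaicin at EC20 final and 2 min further read for enhancement.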
TRHR enhancer: allosteric enhancers of human TRH receptor | P34981 | TRHR cells, fluo-8 calcium fluorescence, EC20 TRH enhancement | enhancement, % at 2 µM | hit rate 0.66% among 360,000; in the data active means enhancement above about 30%; further: 0% is about no effect
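TRHR-expressing cells loaded with fluo-8 calcium dye were read kinetically (ex 480/em 530) during compound addition, then stimulated with an EC20 of TRH (10 nM final). Enhancement of the Gq-mediated intracellular calcium response was scored.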
Numbers without * were called inactive; u = inconclusive; x = no result given; ! = not confirmed by another sample. Rows were chosen to be rich in hits. Some 0.96% of all compounds tested hit in one or more screens of this group.

SMILES | TRHR agonist | TRPML1 ag | TRPV1 agonist | TRPML1 inh | TRPV1 PAM | TRHR enhancer
COc1cc(C(=O)NCC(=O)NCCN2C(=O)S/C(=C\c3ccccc3Cl)C2=O)cc(OC)c1OC | 0 | -1 | -3 | 1 | u | 31*
Cc1ccc(S(=O)(=O)CCC(=O)c2ccc(O)cc2O)cc1 | 0 | 0 | -3 | 4 | -1 | -1
COc1cc2nc(N3CCCN(C)CC3)nc(NC3CCNCC3)c2cc1OC | x | 0 | x | x | x | x
COc1ccc(C2c3[nH]c4ccc(OC)cc4c3CCN2C(=O)Nc2ccccc2)cc1 (stereo not given) | 1 | 0 | x | 14 | x | 5
COc1ccc(NC(=O)CN(C)C(=O)c2cccc3ccccc23)cc1 | 0 | -1 | -1 | -2 | 1 | 0
CCC(=O)c1ccc(OCC(=O)OCC(=O)N2CCCc3ccccc32)cc1 | 1 | 1 | -2 | 0 | -1 | 5
Cc1cc(OCCn2ccnc2)cc(C(C)C)c1 | -1 | 2 | 1 | -3 | 0 | -3
CCCCCc1cc[n+](CC(=O)c2ccccc2)cc1 | x | 0 | x | x | x | x
COc1ccccc1CNC(=O)C1CCCN(S(=O)(=O)c2cccs2)C1 (stereo not given) | 0 | 1 | 2 | -3 | 18 | 40*
O=C(O)c1ccc(NC(=S)NC(=O)c2cncc(Br)c2)cc1 | 1 | -1 | -2 | 4 | 4 | 34*
CC1CCN(C(=O)Cn2cnc3c(cnn3C(C)(C)C)c2=O)CC1 | 0 | -1 | 11 | 5 | 5 | 30*
COc1ccc(Cl)cc1NC(=O)N1CCN(C2CCCCC2)CC1 | 1 | 0 | 2 | -5 | -1 | 36*
COc1cccc(-c2c(C(=O)N/N=C(\C)c3cccs3)nnn2-c2nonc2N)c1 | -2 | 2 | -4 | -17 | 0 | 7
COc1ccc(-c2nc(C#N)c(NCc3ccccc3Cl)o2)cc1 | 1 | 0 | 12 | 27 | 2 | 9
C[C@@H]1[C@H](c2ccccc2)OCCS(=O)(=O)N1Cc1cccc(C(F)(F)F)c1 | x | 0 | x | x | x | x
COc1ccc(S(=O)(=O)Nc2cc3c(C(C)=O)c(C)oc3c3ccccc23)cc1 | 1 | 62* | u | -14 | -7 | 8
CN(C)c1ccc(C(I)C(I)c2ccnc3ccccc23)cc1 (stereo not given) | x | 18 | x | x | x | x
CCC(C)NC(=O)CN1C(=O)COc2ccc(S(=O)(=O)N3CCOCC3)cc21 (stereo not given) | 1 | -1 | 3 | -10 | -4 | 30*!
CC1(C)C2CCC1(C)C(NC(=O)COC(=O)c1ccc(S(C)(=O)=O)c([N+](=O)[O-])c1)C2 (stereo not given) | x | 1 | x | x | x | x
Cc1nc2ccccc2c(=O)n1NC(=O)C1CCC(C(C)(C)C)CC1 (stereo not given) | 0 | 0 | 82* | -10 | 3 | 3
O=C(COC(=O)c1cc(Cl)ccc1[N+](=O)[O-])NCc1ccc(Cl)cc1Cl | 0 | 2 | -3 | -17 | -5 | 39*
CC(=O)Nc1ccc(S(=O)(=O)NNC(=O)c2cccc(Br)c2)cc1 | 0 | 1 | -2 | 27 | -2 | 38*
CCOC(=O)N1CCN(C(=O)CCn2c(=S)[nH]c3ccsc3c2=O)CC1 | -1 | 1 | -1 | 48 | -2 | 39*
S=C(NCc1ccc(Cl)cc1)Nc1ccc(Cl)cc1Cl | 1 | 1 | u | 5 | -3 | -8
CSCCC(NS(=O)(=O)c1ccc2c(c1)oc(=O)n2C)C(=O)N1CCN(c2cccc(Cl)c2)CC1 (stereo not given) | 0 | 2 | x | -2 | x | 38*
SMILES | TRHR agonist | TRPML1 ag | TRPV1 agonist | TRPML1 inh | TRPV1 PAM | TRHR enhancer
CC(C)(C)OC(=O)Cc1nnc(C(C(=O)OCc2ccccc2)c2ccccc2)o1 (stereo not given) | 1 | x | x | x | x | 0
CCN1CCN(C(=O)Nc2cc(Cl)ccc2OC)CC1 | 0 | 0 | 2 | 0 | 1 | 0
CC(=O)Nc1nonc1NC(=O)CSC1=NCCS1 | 0 | 0 | 1 | -6 | -5 | 31*
COc1ccc(OCC(=O)N/N=C2/C=C(C)CC2)cc1 | 0 | 0 | 4 | 8 | -12 | 33*
CC1=CC(C)(C)N2C(=O)C3(C(C#N)=C(N)Oc4cc(O)ccc43)c3cccc1c32 (stereo not given) | 0 | 2 | -2 | 34 | 4 | 32*
COc1cccc(-c2nc(CS(=O)(=O)CC(=O)Nc3ccc(F)cc3F)c(C)o2)c1 | 0 | -1 | 17 | 5 | -15 | 30*
